We go through 40 compounds from PubChem BioAssay (NCI).

The structures appear in SMILES notation. Compounds without any hit were thinned out: in the full panel of roughly 79,000, 15% have a hit. Unmarked numbers belong to inactive results. Cut-off read from the data, not from the text of the source: active = growth inhibition above about 70%; inactive = the rest.

The test can be described thus: NCI Yeast Anticancer Drug Screen. Data for the bub3 strain (AID 167). The following applies: S. cerevisiae bub3 mutant strain, at 50.0 µM, stronger effect = higher value. As for the experimental part:
Growth inhibition of yeast strains with defined genetic alterations is measured as a screen for potential anti-cancer activity. Selected strains with alterations in DNA damage repair or cell cycle control were exposed to compounds and growth inhibition was measured relative to vehicle treated controls. The strain used in this assay is bub3
Regarding `Cc1ccc(NC(=O)c2ccccc2Cl)cc1`, the growth inhibition is -6.3%.

For the compound `O=S(=O)(OCCOS(=O)(=O)c1ccccc1)c1ccccc1`, the growth inhibition is -9.1%.

For the compound `N#CC1(O)CCCCC1`, the growth inhibition was 17.9%.

With `CCCC(=O)c1cccs1`, the growth inhibition is -4.1%.

Consider `CC(C)N1CC(=O)N2CSCC2C1=O` (stereo not given), for which the growth inhibition is 13.1%.

In the case of `CCCCCC(=O)OCCC1CCCCC1`, the growth inhibition is 11.6%.

Take `CC(C)(C)NCCC(O)c1cc(C(F)(F)F)nc2c(C(F)(F)F)cccc12` (stereo not given): the growth inhibition is -11.9%.

For `NNC(=O)c1ccccc1N`, the growth inhibition was -2%.

For `CC(=O)c1ccc(C)cc1`, the growth inhibition was -36%.

On to `C/C(=N\O)c1ccccn1`, for which the growth inhibition was -8.85%.

For `OC1Cc2ccccc2C1`, the growth inhibition is -28.1%.

On to `CCOc1ccc(NC(=S)N2CCC(CCCC3CCN(C(=S)Nc4ccc(OCC)cc4)CC3)CC2)cc1`, for which the growth inhibition is -9.05%.

Regarding `O=C(Nc1ccc([N+](=O)[O-])cc1)C(=O)Nc1ccc([N+](=O)[O-])cc1`, the growth inhibition is 3.1%.

Consider `O=C1NC(=O)C(c2ccccc2)O1` (stereo not given), for which the growth inhibition is 18.8%.

With `CC(C)C(=O)OCCOc1ccc(C(C)(C)C)cc1`, the growth inhibition is 15%.

Turning to `FC(F)(F)c1cc(NC2=NCCN=C(Nc3cc(C(F)(F)F)cc(C(F)(F)F)c3)SS2)cc(C(F)(F)F)c1`, the growth inhibition is -22%.

In the case of `O=C(CCl)Oc1ccc([N+](=O)[O-])cc1`, the growth inhibition was 19.8%.

Take `CCOC(C=O)OCC`: the growth inhibition was -4.3%.

`COc1ccc(C2CC(c3ccccc3)=Nc3ccccc3S2)cc1` (stereo not given): the growth inhibition is 25.2%.

For `Cn1c(=O)c2nc3c(=O)n(C)c(=O)n(C)c3nc2n(C)c1=O`, the growth inhibition is -13.7%.

With `CCNC(=O)Oc1ccc[nH]c1=O`, the growth inhibition is -2.2%.

As to `CC(=O)Nc1ccc(C(=O)c2ccc(S(=O)(=O)Nc3ccccc3)cc2)cc1`, the growth inhibition was 6.05%.

As to `Cc1cccc(C)c1NC(=S)/N=C\c1c(O)[nH]c(=O)[nH]c1=O`, the growth inhibition is -46.1%.

As for `Cc1ccccc1NC(=O)Oc1ccc(Cl)cc1C(=O)c1ccccc1`, the growth inhibition was 21.2%.

Regarding `CCCNS(=O)(=O)c1ccc(Cl)cc1`, the growth inhibition was -4.75%.

As to `Cc1cc(C)cc(OCC(=O)O)c1`, the growth inhibition was -4.45%.

As to `CC(=O)c1cccs1`, the growth inhibition is -3.35%.

For `NS(=O)(=O)c1cc(=O)[nH]c(=O)[nH]1`, the growth inhibition was -1.95%.

With `CC1(C)CCC(C)(C)NC(=S)N1`, the growth inhibition is 13.5%.

With `CC(C)C(C)(C)C(=O)C(C)(C)C(C)(C)C`, the growth inhibition was 2.6%.

In the case of `CCCCCCCCCCCCCCCCCCSC(=N)N`, the growth inhibition is 29.3%.

With `Cc1cc(C(=O)NN)c(C#N)c(=O)[nH]1`, the growth inhibition was 2.6%.

As for `Cc1[nH]nc(C(N)=O)c1[N+](=O)[O-]`, the growth inhibition is -6.7%.

For the compound `NC(=O)NCCO`, the growth inhibition was -6.05%.

`Cc1ccccc1CC(N)C(=O)O` (stereo not given): the growth inhibition was 8.85%.

In the case of `CCOS(=O)(=O)c1ccc([N+](=O)[O-])cc1`, the growth inhibition is 5.2%.

Take `CCOP(=O)(NC(c1ccccc1)c1ccccc1)OCC`: the growth inhibition is 25.1%.

`CN(C)c1ccc2nc3ccc(=[N+](C)C)cc-3oc2c1`: the growth inhibition was 6.1%.

For the compound `COc1ccc2c(Cl)cc(NC(=O)Nc3c(C)cccc3C)nc2c1`, the growth inhibition is 21.1%.

For `O=C(Oc1ccccc1Cl)c1ccc(Cl)cc1Cl`, the growth inhibition is 43.2%.
